Screening data as filed in PubChem.
pPAFAH inh: pPAFAH (human) enzyme inhibition | Q13093 | recombinant pPAFAH, FP-rhodamine probe fluorescence polarization | inhibition, % at 3.39 µM | actives 1.5% (n = 330,000) | AID 463082;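 active means inhibition above the mean inhibition across the screen plus 3 SD, cut at about 25% in these data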;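 further: inhibitors block binding of the rhodamine activity-based probe so polarization drops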
Target sequence (Q13093 whole entry, looked up): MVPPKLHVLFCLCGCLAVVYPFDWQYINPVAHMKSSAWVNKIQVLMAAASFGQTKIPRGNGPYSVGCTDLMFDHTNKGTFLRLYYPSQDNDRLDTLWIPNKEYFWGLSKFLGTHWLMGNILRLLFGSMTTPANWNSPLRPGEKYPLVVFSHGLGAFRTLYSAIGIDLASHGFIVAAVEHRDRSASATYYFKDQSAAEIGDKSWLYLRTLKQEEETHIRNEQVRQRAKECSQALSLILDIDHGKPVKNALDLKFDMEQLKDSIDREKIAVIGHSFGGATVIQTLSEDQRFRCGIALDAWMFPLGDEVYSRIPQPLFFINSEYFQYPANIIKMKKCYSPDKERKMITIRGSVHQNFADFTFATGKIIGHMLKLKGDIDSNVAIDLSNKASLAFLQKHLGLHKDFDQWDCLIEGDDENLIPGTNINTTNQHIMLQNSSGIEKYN
PP5 primary: PP5 (human) phosphatase inhibition. inhibition, % at 6.7 µM. AID 1987. purified PP5c, OMFP substrate fluorescence. P53041. actives 0.18% (n = 320,000);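 active means inhibition above the campaign's mean inhibition across all tested compounds plus 3 SD, cut at about 9.5% in these data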
PP1 inh: counter-screen for PP5 inhibitors: inhibitors of human PP1-alpha; P62136; purified PP1alpha, OMFP fluorescence; inhibition, % at 6.7 µM; actives 0.9% (n = 320,000);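 active means inhibition above the mean inhibition of all tested compounds plus 3 SD, computed separately for each screening campaign, cut at about 15% in these data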
PAFAH1B2 inh: inhibitors of human PAFAH1B2; inhibition, % at 3.39 µM; P68402; recombinant PAFAH1B2, FP-rhodamine activity probe, fluorescence polarization; actives 1.2% (n = 340,000);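 active means inhibition above the mean of all tested compounds plus 3 SD, cut at about 24% in these data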
Target sequence (P68402 whole entry, looked up): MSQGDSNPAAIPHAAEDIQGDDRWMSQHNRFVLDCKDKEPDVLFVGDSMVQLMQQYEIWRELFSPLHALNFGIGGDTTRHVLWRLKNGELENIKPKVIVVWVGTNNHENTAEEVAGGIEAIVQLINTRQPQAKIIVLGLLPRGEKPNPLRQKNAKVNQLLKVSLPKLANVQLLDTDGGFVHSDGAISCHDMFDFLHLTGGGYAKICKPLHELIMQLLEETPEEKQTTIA
PAFAH1B3 inh: inhibitors of human PAFAH1B3. Q15102. actives 0.28% (n = 340,000). recombinant PAFAH1B3, FP-rhodamine probe, fluorescence polarization. AID 492972. inhibition, % at 3.39 µM;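 active means inhibition above the screen-wide average of all tested compounds plus 3 SD, cut at about 25% in these data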
PAFAH2 inh: PAFAH2 (human) inhibition; recombinant PAFAH2, FP-rhodamine activity probe, fluorescence polarization; actives 0.99% (n = 340,000); Q99487; inhibition, % at 3.39 µM;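 active means inhibition above the mean over all tested compounds plus 3 SD, cut at about 30% in these data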;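 further: inhibitors block probe labeling of enzyme so polarization drops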
PP1 confirm: confirmation of human PP1 phosphatase inhibitors; shares compounds with PP1 inh; purified PP1alpha, OMFP substrate fluorescence; inhibition, % at 6.7 µM; actives 52% (n = 1,900); AID 2358;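 active means mean PP1 inhibition above a set limit taken from the earlier primary screen, cut at about 15% in these data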
PP5 inh counter: inhibits human PP5 phosphatase in PP1 counter-screen | shares compounds with PP1 inh | purified PP5c, OMFP fluorescence | inhibition, % at 6.7 µM | actives 4% (n = 1,900) | AID 2360;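 active means mean PP5 inhibition over triplicate wells above about 9.5% taken from the earlier PP1 screen, limit read from the data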
Of the large screens only hits and unclear results are named; the others gave an inactive call (follow-up assays come after a bar, where shown). An excerpt weighted towards active compounds, which were near 3.4% of everything screened.

COc1ccc(Cc2nc3ccc(C(=O)NC(C)c4cnn(C)c4)cc3o2)cc1 (stereo not drawn)	none (no result: pPAFAH inh, PP5 primary, PP1 inh)
CC(C)C[C@H](NC(=O)c1nc[nH]c1C(=O)N1CCN(c2ccccc2)CC1)C(=O)OC(C)(C)C	none
CCc1cc2c(=O)c(-c3ccc4c(c3)OCO4)coc2c(CN(C)C)c1O	none
COc1ccc(C)cc1NC(=O)C(OC(=O)c1cc(C)oc1C)c1ccccc1 (stereo not drawn)	none
CCCOc1ccc(C2C3=C(Nc4nc(N)[nH]c(=O)c42)c2ccccc2C3=O)cc1 (stereo not drawn)	PP1 inh 18.9 | PP1 confirm 16.5 | PP5 inh counter inactive
COc1ccc(/C=N/Nc2ccc(C(=O)O)cc2)cc1Br	none
CCOC(=O)c1c2c3c(cccc3[nH]c1=O)C(=O)c1ccccc1-2	none
CSc1nc2c(cnn2-c2ccccc2)c(=O)n1N	none
O=c1c(Cl)c(N/N=C/c2ccc(Br)cc2)cnn1-c1ccccc1	PP1 inh 24.1 | PP1 confirm 21.9 | PP5 inh counter inactive
COc1ccc(NC(=O)CSc2nc3c([nH]c4ccccc43)c(=O)n2C)c(OC)c1	none
N#Cc1ccccc1NC(=O)CSc1nnc(-c2ccncc2)o1	PP1 inh 33.1 | PP1 confirm inactive | PP5 inh counter inactive
Cn1c(=O)c(C(=O)Nc2ncccc2O)c(O)c2ccccc21	PP1 inh 28 | PP1 confirm 30 | PP5 inh counter inactive
Cc1cccc(Nc2nc(-c3ccccn3)cs2)n1	PP1 inh 63.7 | PP1 confirm 52.7 | PP5 inh counter inactive
Cc1cccc(N2C(=O)C(O)=C(C(=O)c3cccs3)C2c2cccc(Oc3ccccc3)c2)n1 (stereo not drawn)	PP1 inh 25.3 | PP1 confirm 25.4 | PP5 inh counter inactive
N#CCSc1nc2ccc(N3CCCCC3)cc2c(=O)n1Cc1ccccc1	PP1 inh 23 | PP1 confirm 21 | PP5 inh counter inactive
Cc1cccnc1Nc1nc(-c2ccccn2)cs1	PP1 inh 28.4 | PP1 confirm 35.6 | PP5 inh counter inactive
CCCCCCCCCCC[N+](C)(C)CC/C=C1/c2ccccc2Sc2ccc(Cl)cc21	PP1 inh 39 | PP1 confirm inactive | PP5 inh counter inactive
CC(C)N1CC2=C(OC(N)=C(C#N)C2c2cccnc2)/C(=C/c2cccnc2)C1 (stereo not drawn)	none
CCN(CC)C(=O)CSc1ncnc2c(-c3cccs3)nsc12	PP1 inh 25 | PP1 confirm inactive | PP5 inh counter inactive
O=C(CCN1C(=O)/C(=C\c2ccccc2)SC1=S)Nc1ccc(C(=O)O)cc1	PP1 inh 20.0 | PP1 confirm inactive | PP5 inh counter inactive
Cc1ccccc1Nc1nnc(SCC(=O)NC(=O)NCc2ccco2)s1	PP1 inh 26.5 | PP1 confirm inactive | PP5 inh counter inactive
Cc1cc(-c2ccc3c(c2)COc2c4ccccc4nn2-3)on1	PP1 inh 25.3 | PP1 confirm 26.2 | PP5 inh counter inactive
CCCc1cc(-c2ccc3c(c2)COc2c4ccccc4nn2-3)on1	PP1 inh 18.3 | PP1 confirm 19.4 | PP5 inh counter inactive
O=C1CN(CC(=O)Nc2ccc(Cl)cc2)CCN1	none
COc1ccc(NC(=O)CSc2nnc(CNC(=O)COc3ccc(Cl)cc3)o2)c(OC)c1	none
COc1ccc(NC(=O)c2cc([N+](=O)[O-])nn2Cc2ccccc2)c(C)c1	none
Cc1cccc(NC(=S)N/N=C/c2cccc(O)c2)c1C	none
Cn1c(=O)cc(SCC(=O)NCCC2=CCCCC2)c2ccc(Cl)cc21	none
O=C(Nc1nc(-c2nc3ccccc3s2)cs1)C1CC1	PP1 inh 24 | PP1 confirm 26 | PP5 inh counter inactive
O=C(CN1C(=O)N/C(=C\c2ccccc2OCc2ccc(C(=O)O)cc2)C1=O)Nc1ccc(F)cc1	none
CCCn1c(C(C)Nc2nc(-c3ccc(Cl)c([N+](=O)[O-])c3)cs2)nc2cc(Cl)c(N3CCCCC3)cc21 (stereo not drawn)	none
Fc1cc(NC(=S)NCc2ccc(CNC(=S)Nc3ccc(Cl)c(F)c3)cc2)ccc1Cl	none
O=C(N/N=C/c1ccc(F)cc1)c1cc(-c2ccco2)nc2ccccc12	pPAFAH inh 30, PP1 inh 19 | PP1 confirm inactive | PP5 inh counter inactive
CCC(=O)Nc1nnc(/C=C/c2ccc(OC)cc2)s1	PP1 inh 22.5 | PP1 confirm inactive | PP5 inh counter inactive
COc1ccc(C(=O)Nc2ccc(-c3nnn(CC(=O)NCc4ccco4)n3)cc2)cc1	PP1 inh 20.2 | PP1 confirm 23.7 | PP5 inh counter inactive
Cn1ccc2cc3c(cc21)CCN3C(=O)Nc1cccnc1	PP1 inh 35.4 | PP1 confirm inactive | PP5 inh counter inactive
C=CCn1c(SCCN2C(=O)c3ccccc3C2=O)nc2scc(-c3ccccc3)c2c1=O	none
COc1ccc(-n2c(SC)nnc2-c2c[nH]c3ccccc23)cc1	none
O=c1c2ccccc2c(C=Nc2cccc(S(=O)(=O)NC3=NCCCCC3)c2)c(O)n1Cc1ccccc1	PP1 inh 19 | PP1 confirm inactive | PP5 inh counter inactive
O=C(c1cc(-c2ccco2)on1)N1CCN(C(c2ccccc2)c2ccccc2)CC1	PP1 inh 19 | PP1 confirm inactive | PP5 inh counter inactive
CCOc1cc(Br)cc(/C=N/NC(=O)c2cccnc2)c1O	PP1 inh 22 | PP1 confirm 19 | PP5 inh counter inactive
COc1ccccc1NC(=O)Cn1c(CN2CCCCC2)nc2ccccc2c1=O	none
COc1cccc(N=Nc2c(=O)[nH]n3c(=O)c4c([nH]c23)CCC4)c1	PP1 inh 20 | PP1 confirm 16 | PP5 inh counter inactive
O=C(Nc1nc(-c2nc3ccccc3s2)cs1)c1ccco1	PP1 inh 23 | PP1 confirm 26 | PP5 inh counter inactive
N=C1/C(=C\c2coc3ccccc3c2=O)C(=O)N=C2SC(c3ccncc3)=NN12	PP1 inh 33.8 | PP1 confirm 38.8 | PP5 inh counter inactive
COc1ccccc1-c1ccc(SCC(=O)NCc2ccc3c(c2)OCO3)nn1	none
Fc1ccc(Oc2nc(-c3ccccn3)nc3ccccc23)cc1	PP1 inh 18 (no result: PAFAH1B2 inh, PAFAH1B3 inh, PAFAH2 inh) | PP1 confirm 23 | PP5 inh counter inactive
